# Laboratory results reported in PubChem BioAssay AID2567 (National Center for Advancing Translational Sciences (NCATS), 2010).
# Records with an inconclusive call do not appear. Activity calls are given as the source filed them. Calls come from the whole dose curve; as a rule, active = well fitted antagonist curve with a large enough effect in the main read-out, with a control signal flat; inconclusive = small, poorly fitted or top-dose-only effect; inactive = no such curve, though single readings can be large or run the other way.
# Molecular target: Neuropeptide S receptor (Homo sapiens) (UniProt Q6W5P4)
# Experiment: Confirmation Concentration-Response Assay for Antagonists of the Neuropeptide S Receptor: Calcium Signal Transduction, SAR for Probe
# Settings: CHO-NPSR cells, NPS-induced calcium fluorescence, FDSS; series mostly up to 19.3 µM; activity change, negative = inhibition: at the top concentration
# Description: NIH Chemical Genomics Center [NCGC] NIH Molecular Libraries Probe Production centers Network [MLPCN] MLPCN Grant: X01-DA026210-01 Assay Submitter (PI): Heilig, Markus Alexander NCGC Assay Overview: Neuropeptide S receptor (NPSR), previously known as GPR154, is a recently de-orphanized G protein coupled receptor. Its endogenous ligand is the 20 amino acids peptide Neuropeptide S (NPS). […] NPS and its receptor are found in various tissues. Specifically they are highly expressed in brain areas that have been implicated in modulation of arousal, stress and anxiety. Central administration of NPS in mice produces an unusual profile of activity by inducing wakefulness and arousal, while at the same time suppressing anxiety. Therefore, NPSR may represent a novel drug target for the treatment of sleep and anxiety disorders. To identify NPSR antagonists, we developed a cell-based assay with transfected NPS receptor. NPS can stimulate the production of cAMP as well as release intracellular calcium in Chinese hamster ovary cells stably expressing NPS receptor. This change in intracellular calcium can be detected using a calcium indicator dye on a calcium imaging plate reader system (FDSS).
# NCGC Assay Protocol Summary: A Chinese hamster ovary (CHO) cell line stably expressing the NPS receptor (CHO-NPSR) was obtained from Dr. Heilig lab at NIAAA and maintained in F-12 Kaighn's media (Invitrogen, Carlsbad, CA, 21127) supplemented with 10 % FBS, 100 units/ml penicillin, 100 ug/ml streptomycin and 250 ug/ml geneticin at 37C, 5% CO2 in a humidified atmosphere. Before the assay, aliquots of cells were frozen and stored at -135C. The assay was performed on a FDSS-7000 kinetic plate reader in 1536-well format. For both agonist (1-220s) and antagonist (221-400s) phases, the maximums of kinetic fluorescence responses were converted separately into text files using the instrument's software data export utility. Data for agonist response were normalized to the controls for basal activity (DMSO only) and 100% activation (NPS). […] AC50 values were determined from concentration-response data modeled with the standard Hill equation. NPS 1536-well FDSS assay protocol: (1) Frozen CHO-NPSR cells were thaw, washed once with fresh media and resuspended in F-12 Kaighn's media supplemented with 10 % FBS, 100 units/ml penicillin and 100 ug/ml streptomycin. Cells were plated at 3 ul/well (1200 cells) to black, clear-bottom, tissue-culture treated 1536-well plates, and then cultured at 37C, 5 % CO2 for 16 to 30 hours. (2) Add 3 ul of calcium dye (from High Performance PBX Calcium Assay Kit, BD Biosciences). The calcium dye was prepared according to the manufactory's instruction. (3) Incubation at 37C, 5 % CO2 for 60 to 120 min. (4) Load plates to FDSS-7000. The following steps were performed on FDSS-7000. (5) Record fluorescent background (Ex 480 nm, Em 520-560 nm) for 10 s. (6) Add 23 nl/well of compound in DMSO solution. The final titration for each compound was between 0.6 nM and 46 uM. Record agonist response for 210 s. (7) Add 2 ul of stimulation reagent (1X HBSS buffer, 0.1% BSA, 60 nM NPS). Record antagonist response for 140 s. Keywords: MLSMR, MLPCN, NIH Roadmap, qHTS, NCGC, NPS, Neuropeptide S Antagonists
# Chain of Neuropeptide S receptor (Homo sapiens) (Q6W5P4 whole entry, looked up): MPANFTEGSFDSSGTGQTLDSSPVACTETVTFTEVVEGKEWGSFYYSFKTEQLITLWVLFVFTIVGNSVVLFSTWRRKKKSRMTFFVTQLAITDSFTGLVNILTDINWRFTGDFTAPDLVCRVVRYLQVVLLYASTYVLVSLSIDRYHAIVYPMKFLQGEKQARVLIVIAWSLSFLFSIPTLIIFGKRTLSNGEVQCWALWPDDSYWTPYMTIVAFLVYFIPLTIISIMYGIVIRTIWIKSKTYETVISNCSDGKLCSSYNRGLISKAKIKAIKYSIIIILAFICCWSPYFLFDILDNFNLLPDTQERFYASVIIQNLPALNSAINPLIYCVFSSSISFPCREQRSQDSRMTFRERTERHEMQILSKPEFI
Compound,"activity change, negative = inhibition",Potency
O=[N+]([O-])c1ccc(-c2nc(C(Cl)Cl)c3ccccc3n2)cc1,-23.4% (inactive),–
CC(C)Cc1nc(N2CCN(C(=O)c3ccccc3)CC2)c(C#N)c2c1CCC2,16% (inactive),–
COc1ccc(C2c3ccc4ccccc4c3Oc3ncn(CCN4CCOCC4)c(=N)c32)cc1OC (stereo not given),–,8.74 µM (active)
COc1ccc2c(c1)Oc1ncn(CCN3CCOCC3)c(=N)c1C2c1ccc(OC)c(OC)c1 (stereo not given),–,11 µM (active)
COc1ccc(C2c3ccccc3Oc3ncn(CCN4CCOCC4)c(=N)c32)cc1OC (stereo not given),–,0.694 µM (active)
COc1ccc(C(=O)N(Cc2ccco2)Cc2cccs2)c(O)c1,34.4% (inactive),–
CC1(C)O[C@@H]2C[C@H]3[C@@H]4C[C@H](F)C5=CC(=O)CC[C@]5(C)[C@H]4[C@@H](O)C[C@]3(C)[C@]2(C(=O)CO)O1,34.2% (inactive),–
COc1ccc(C2c3c(n(CCCc4ccccc4)cnc3=N)Oc3ccc4ccccc4c32)cc1OC (stereo not given),–,5.52 µM (active)
COc1cccc(C2c3c(ncn(-c4ccccc4Cl)c3=N)Oc3ccc4ccccc4c32)c1 (stereo not given),–,5.52 µM (active)
CCOC(=O)c1cnc(-n2nc(C)cc2C)nc1Nc1ccc(C)cc1,-19.5% (inactive),–
C/C(=N\Nc1ncc(Cl)cc1Cl)c1ccccn1,–,2.51 µM (active)
CCSc1nc2c(c(=O)n1Cc1ccccc1)SC(C)C2 (stereo not given),-2.84% (inactive),–
COc1cccc(C2c3c(ncn(-c4ccccc4C(C)(C)C)c3=N)Oc3ccc4ccccc4c32)c1 (stereo not given),–,4.38 µM (active)
S=C(Nc1ccccc1)Nc1nccs1,23.7% (inactive),–
COc1cccc(C2c3c(ncn(-c4ccc(C#N)cc4)c3=N)Oc3ccc4ccccc4c32)c1 (stereo not given),–,5.52 µM (active)
Cc1c(P(=S)(c2ccccc2)c2ccccc2)c2ccccc2n1C/C=C/c1ccccc1,62.1% [at 50.9 µM] (inactive),–
COc1cccc(C2c3c(ncn(-c4ccccc4C)c3=N)Oc3ccc4ccccc4c32)c1 (stereo not given),–,5.52 µM (active)
COc1cccc(C2c3c(ncn(-c4cccc(C)c4)c3=N)Oc3ccc4ccccc4c32)c1 (stereo not given),–,4.38 µM (active)
O=C1OC(c2ccccc2)(c2ccccc2)N2CCN(C(=O)NCc3ccc(F)cc3)CC12 (stereo not given),–,0.139 µM (active)
COc1ccc(C2c3c(nc(C)[nH]c3=O)Oc3ccc4ccccc4c32)cc1OC (stereo not given),-5.17% [at 50.9 µM] (inactive),–

Compound,"activity change, negative = inhibition",Potency
COc1ccc(C2c3ccc(OCc4ccccc4)cc3Oc3ncn(CCN4CCOCC4)c(=N)c32)cc1OC (stereo not given),-60.5% [at 50.9 µM] (inactive),–
COc1cccc(C2c3c(ncn(-c4ccccc4C#N)c3=N)Oc3ccc4ccccc4c32)c1 (stereo not given),–,4.38 µM (active)
C[n+]1cc(C(O)(c2ccccc2)c2ccccc2)n2ccccc21,-13.9% [at 50.9 µM] (inactive),–
COc1cccc(C2c3c(ncn(Cc4cccs4)c3=N)Oc3ccc4ccccc4c32)c1 (stereo not given),–,3.48 µM (active)
C(=N\Nc1nc(-c2ccccn2)nc2ccccc12)/c1ccccc1,1.74% (inactive),–
Cc1nc2ccccn2c1P(=O)(c1ccccc1)c1ccccc1,-25.3% [at 50.9 µM] (inactive),–
Cc1nn(C)cc1/C=N/NC(=S)Nc1ccccc1,3.91% (inactive),–
c1ccc(P(c2ccccc2)c2cnc3ccccn23)cc1,–,11 µM (active)
COc1ccc(C2c3c(ncn(CCc4ccccc4)c3=N)Oc3ccc4ccccc4c32)cc1OC (stereo not given),-81.6% [at 50.9 µM] (inactive),–
Oc1ccc(N=Nc2nccs2)c(O)c1,-0.946% (inactive),–
O=C(NCc1ccc(F)cc1)n1cc(P(=S)(c2ccccc2)c2ccccc2)c2ccccc21,17.3% [at 50.9 µM] (inactive),–
COc1cccc(C2c3c(ncn(-c4cccc(C#N)c4)c3=N)Oc3ccc4ccccc4c32)c1 (stereo not given),–,4.38 µM (active)
Cc1ccc(S(=O)(=O)Nc2cccc3ncccc23)s1,–,3.16 µM (active)
COc1cccc(C2c3c(ncn(-c4cccc(Cl)c4)c3=N)Oc3ccc4ccccc4c32)c1 (stereo not given),–,8.74 µM (active)
COc1ccc(C2c3c(ncn(Cc4ccccc4)c3=N)Oc3ccc4ccccc4c32)cc1OC (stereo not given),–,1.39 µM (active)
CC(=O)c1sc(-c2ccccc2)cc1NS(=O)(=O)c1ccccc1,19.9% (inactive),–
N=C1c2ccccc2CN1c1ccc(N2CCOCC2)c(S(=O)(=O)Nc2ccc(Cl)cc2)c1,–,1.41 µM (active)
Cc1cc2nc3ccc(=[N+](C)C)cc-3sc2cc1N,-7.55% (inactive),–
OC(c1ccccc1)(c1ccccc1)c1cnc2ccccn12,-20.4% [at 50.9 µM] (inactive),–
Cc1ccc(Nc2cc(C)nn2-c2nc(C)cc(C)n2)cc1,24.7% (inactive),–
